# Compounds with a hit are over-represented: about 12% of the library has one in this group of screens.
# BAZ2B block – BAZ2B (human) inhibition; Q9UIF8; AlphaScreen BAZ2B-H3K14Ac peptide displacement; Potency, µM (doses to about 114 µM), for inactives: at the highest dose activity change, negative = inhibition, usual class: inhibitors; 4.4% of 360,000 active; AID 504333; note: % is set by controls: 0 for no effect and ±100 for the full control effect; nearly all actives have a fitted effect of over 60% in size
#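 Complex of BAZ2B and biotin-H3K14Ac (50 nM apiece) forms over 30 min at RT, then faces library compounds up to 110 uM for another 30 min; AlphaScreen beads added, 20 min dark incubation, luminescence read.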
# TDP1 inh – inhibitors of human tyrosyl-DNA phosphodiesterase TDP1. recombinant TDP1, AlphaScreen DNA substrate cleavage. Q9NUW8. 0.28% of 350,000 active. Potency, µM (titrated, usually from 130 µM), for inactives: at the top dose activity change, negative = inhibition, actives largely listed as inhibitors; note: % is set by controls: 0 for no effect and ±100 for the full control effect; nearly all actives have a fitted effect of over 40% in size
#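 Here, a 5' biotin and 3' phosphotyrosine-FITC DNA oligonucleotide reports Tdp1 activity: intact substrate bridges AlphaScreen beads, while cleavage leaves a 3' phosphate and drops signal. All incubations at room temperature.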
# HP1b chromo inh – inhibitors of HP1-beta chromodomain binding to methylated histone tails | AlphaScreen HP1-beta / biotin-H3K9me3 peptide binding | P83916 | 0.56% of 390,000 active | Potency, µM (top dose mostly 114 µM), for the others: top-dose activity change, negative = inhibition, actives largely listed as inhibitors; note: nearly all actives have a fitted effect of over 70% in size
# Target sequence (P83916 whole entry, looked up): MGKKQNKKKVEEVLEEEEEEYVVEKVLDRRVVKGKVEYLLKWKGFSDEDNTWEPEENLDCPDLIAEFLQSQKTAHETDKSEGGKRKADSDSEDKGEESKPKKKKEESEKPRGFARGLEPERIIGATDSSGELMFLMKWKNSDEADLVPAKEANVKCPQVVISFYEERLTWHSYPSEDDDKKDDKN
#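 HP1-beta protein (50 nM final) preincubated 30 min at room temperature with biotinylated H3(1-18)K9me3 peptide (50 nM) in PBS pH 7.4, 0.01% Tween-20, then compound added for 30 min. AlphaScreen streptavidin donor/nickel chelate acceptor beads (10 ug/mL final), 30 min dark, luminescence read.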
# G9a block – blocks human histone lysine methyltransferase G9a. Q96KQ7. G9a H3K9 monomethylation, AlphaScreen, 2 h. Potency, µM (titrated, usually from 102 µM), without a hit: top-dose activity, negative = inhibition, usual class: inhibitors. 8.8% of 350,000 active; note: % is set by controls: 0 for no effect and ±100 for the full control effect; nearly all actives have a fitted effect of over 75% in size
# Target sequence (Q96KQ7 913-1193 limits assumed): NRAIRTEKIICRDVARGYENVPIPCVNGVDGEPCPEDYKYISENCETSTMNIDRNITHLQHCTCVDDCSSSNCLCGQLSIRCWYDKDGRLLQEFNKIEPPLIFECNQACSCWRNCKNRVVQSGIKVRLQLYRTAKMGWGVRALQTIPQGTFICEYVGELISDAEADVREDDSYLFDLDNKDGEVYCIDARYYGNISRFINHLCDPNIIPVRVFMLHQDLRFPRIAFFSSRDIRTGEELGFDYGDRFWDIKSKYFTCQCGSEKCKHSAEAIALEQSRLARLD
#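 Readings reflect AlphaScreen signal from monomethyl-H3K9 antibody detection. HMT at 20 nM; substrate b-H3K9 500 nM; cofactor SAM 20 uM; 2 h RT reaction; compounds tested as titrations in qHTS with 15 min preincubation.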
# Sfp inh – blocks B. subtilis Sfp PPTase activity. AID 1490. Biochemical Sfp PPTase activity, qHTS. 3.5% of 310,000 active. Potency, µM, without a hit: largest response in the series, negative = inhibition, usual class: inhibitors;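 note: the enzyme is Sfp with the accession as filed and its product quenches rhodamine fluorescence; 0% = enzyme reaction without inhibitor and -100% = no enzyme wells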
#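 Fluorescence-quenching assay: 15 nM Sfp-PPTase preincubated 15 min at room temperature with compound, then 5 uM rhodamine-CoA and 12.5 uM BHQ-2-labelled YbbR peptide added. Fluorescence (ex 525/em 598 nm) read at start and after 30 min; difference gives rate.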
# JMJD2A Tudor inh – blocks the human JMJD2A Tudor domain; O75164; AlphaScreen JMJD2A-Tudor / H3K4me3 peptide binding; Potency, µM (titrated, usually from 114 µM), inactives show at the top dose activity change, negative = inhibition, hits mostly inhibitors; 4.4% of 390,000 active; AID 504339; note: % is set by controls: 0 for no effect and ±100 for the full control effect; nearly all actives have a fitted effect of over 50% in size
# * = called active by the depositor; ? = inconclusive; nt = no result given; ! = not confirmed by another sample; [ ] = dose if it differs, or a comment. Calls come from the whole dose curve; as a rule, active = well fitted curve in the direction sought with a large enough effect; inconclusive = small, poorly fitted or top-dose-only effect, or another doubt; inactive = no such curve, though single readings can be large; an effect the other way counts as inactive or inconclusive. Potency is the fitted concentration of half-maximal effect.
SMILES,BAZ2B block,TDP1 inh,HP1b chromo inh,G9a block,Sfp inh,JMJD2A Tudor inh
COc1ccc(Cl)cc1NC(=O)Cn1c(=O)n(Cc2ccco2)c(=O)c2ccc(C(=O)NC3CCCC3)cc21,nt,2%,23%,0%[59 µM],nt,-7%
CC/C(=N\NC(=O)CNC(=O)/C=C/c1ccco1)c1ccccc1,-7%,-1%,22%,-5%[59 µM],-1%,?
CCOc1ccc(NC(=O)CN(C)C(=O)Cc2c[nH]c3ccccc23)cc1OCC,-7%,-4%[0.505 µM],-17%,50µM*,nt,-26%
CCOC(=O)c1sc(N/N=C/c2ccccc2)nc1C,-6%,3%,-36%[57 µM],2µM*,35µM*,?
CCN(CC)CCCCN1c2ccccc2Sc2ccccc21,?,nt,-20%,?,-6%,?
COc1cccc(/C=C2/SC(=O)N(C)C2=O)c1OCc1ccc(C(=O)O)cc1,-10%,-5%,34%,-16%,-2%,-11%
COc1cccc(C2C(C(C)=O)=C(O)C(=O)N2Cc2ccco2)c1 (stereo not drawn),?,0%,?,-3%[12.7 µM],-18%,?
O=C1C(Cl)=C(NC(=O)c2ccccc2)C(=O)C(Cl)=C1NC(=O)c1ccccc1,?,nt,3.5µM*,1.3µM*,0.89µM*,0.71µM*
COc1ccc(CCNC(=O)CSc2ccc(-c3ccccc3)nn2)cc1,5%,1%,nt,-11%,-3%,nt
CCc1nnc2c(NCCc3ccc(OC)c(OC)c3)nc3ccccc3n12,?,2%,10%,4%,6%,32µM*!
CC1CCCN(c2nc(NCc3ccco3)nc(N)c2[N+](=O)[O-])C1 (stereo not drawn),50µM*,6%,?,?,-7%,?
Cc1c(NC(=O)c2ccc(C(C)(C)C)cc2)cccc1[N+](=O)[O-],2%,1%,14%,17%,-4%,-12%
COc1ccc(-n2c(O)c(/C=N/n3cnnc3)c3ccccc3c2=O)cc1,56µM*,-3%,15%,50µM*,5%,45µM*
Cc1ccc(S(=O)(=O)/N=C2/NC(=O)/C(=C/c3cc([N+](=O)[O-])ccc3O)S2)cc1,-29%,nt,16%,11µM*,-58%,-32%
O=C(OC1CCOC1=O)c1ccc(Cl)c(S(=O)(=O)N2CCCCC2)c1 (stereo not drawn),-17%,3%,24%,-43%,23%,-10%
COC(=O)C1=C(C(=O)OC)[C@@H]2N(C)c3ccc(OC)cc3[C@@]23C[C@@H](C(=O)OC)N(C(=O)c2cccs2)C3=N1,50µM*,7%[12.3 µM],?,40µM*,11%,?
COc1ccccc1CNC(=O)C1=CCN(S(=O)(=O)c2ccc(C)cc2)CC1,-13%,nt,19%,50µM*,5%,-16%
Nc1nc(Cl)c(N)c(NCC2(CO)CC(CCc3ccccc3)C2)n1 (stereo not drawn),nt,nt,-1%,nt,nt,?
O=C(CSc1nc2ccccc2s1)Nc1ccc(Cl)c(S(=O)(=O)N2CCOCC2)c1,-23%,5%,17%,?,7%,-15%
Cc1ccc(/C=N/NC(=O)CNC(=O)c2ccc(S(=O)(=O)N3CCCC3)cc2)o1,-14%,-5%,37%,45µM*,2%,-10%
COc1ccccc1CNC(=O)CSc1nnc(C)c2c(C)n(-c3ccccc3)nc12,-17%,0%,4%,?,nt,-8%
COc1cc(N=Nc2ccc3ccccc3c2)ccc1O,25µM*,nt,?,-47%[12.7 µM],5%,40µM*
[O-]/C(=C(\C(=S)Nc1cccc2ccccc12)[n+]1ccccc1)c1ccc2c(c1)OCCO2,56µM*,9%,-16%,8.9µM*,45µM*,?
COc1cc2nc(N(C)C)nc(N)c2cc1OC,-17%,-5%,15%,45µM*,8%,-18%
COc1ccc(C)cc1S(=O)(=O)N(C)CC(=O)N1CCCC1,1%,nt,28%,5%[0.501 µM],16%,-14%
SMILES,BAZ2B block,TDP1 inh,HP1b chromo inh,G9a block,Sfp inh,JMJD2A Tudor inh
CC1CCCN(C(c2ccccc2)c2sc3ncnn3c2O)C1 (stereo not drawn),1%,nt,36%,nt,9%,-3%
CC(/C=C1\SC(=S)N(CCCC(=O)Nc2ccc(C(=O)O)cc2)C1=O)=C\c1ccccc1,40µM*,3%,-28%,13µM*,-10%,?
Cc1ccc(COc2ccsc2-c2n[nH]c(=S)n2C)cc1,?,-2%,36%,nt,-30%,4%
Cn1c(=O)[nH]c(=O)c2c1nc(NCCO)n2CC(O)COc1ccccc1 (stereo not drawn),2%,4%[12.3 µM],35%,7%[59 µM],nt,2%
Cc1c(-c2ccccc2)nc2ccccc2c1C(=O)OCC(=O)Nc1ncc(C(F)(F)F)cc1Cl,-1%,4%,2%,?,-27%,-29%
COC(=O)C(CC(=O)c1ccc(Br)cc1)n1cccn1 (stereo not drawn),1%,4%,8%,40µM*,?,-10%
Cc1cc(Cl)c(C(=O)Nc2cccc(C(F)(F)F)c2)c(C)n1,?,6%,10%,45µM*,?,?
COc1ccc(C2=NN(c3nc(-c4ccccc4)c(CC(=O)O)s3)C(c3ccco3)C2)cc1 (stereo not drawn),50µM*,4%,-14%,14µM*,14µM*,79µM*
O=C(OCc1cc(=O)n2c(n1)sc1ccccc12)c1cccc(O)c1,-45%,?,?,-4%[59 µM],-10%,35µM*
COc1cccc(CC(NC(C)=O)C(=O)NC2CCN(C(=O)C3CCCCC3)CC2)c1OC (stereo not drawn),-1%,-6%,30%,-1%,27%,-4%
Nc1ncnc2c1c(-c1ccc(Oc3ccccc3)cc1)cn2C1CCCC1,40µM*,18%,?,14µM*,?,45µM*
O=C(Nc1ccccc1C(=O)O)/C(=C/c1ccc([N+](=O)[O-])cc1)NC(=O)c1ccc(Br)o1,-25%,?,-3%,45µM*,7.9µM*,-30%[57.1 µM]
Cc1c(CCO)c(=O)n2n1CCCC2,nt,nt,32%,nt,nt,-17%
FC(F)(F)Sc1ccc(NC(=S)NCc2ccccc2)cc1,2%,-3%,104%,8%[12.7 µM],22%,37%
Cc1cn2c(=O)c(S(=O)(=O)Nc3ccc(F)cc3F)c(C)nc2s1,-9%,-3%,34%,7%[59 µM],nt,7%
COc1ccc2[nH]c(C)c(CCNC(=S)Nc3ccccc3OC)c2c1,nt,9%,1%,56µM*,-2%,?
c1cc(N2CCCCC2)nc(N2CCCCC2)n1,nt,nt,-3%,nt,nt,-12%
Oc1cccc2c(NC(=S)Nc3ccc(SC(F)F)cc3)cccc12,45µM*,-7%,?,40µM*,?,?
O=C1CCCN1CCCNc1ncccc1[N+](=O)[O-],-3%,4%,3%,-39%,18%,0%
COc1ccc(OC)c(/C=C2\SC(=S)N(NS(=O)(=O)c3ccccc3)C2=O)c1,40µM*,nt,-3%,-37%[12.7 µM],1%,?
CCOC(=O)c1[nH]c(C)c(C(=O)N2CCN(c3cccc(Cl)c3)CC2)c1C,50µM*,1%,-14%,?,11%,?
COc1ccc(/C=C2\C(=O)NC(=S)N2C(=O)c2ccc(C)cc2)cc1,50µM*,?,-24%,?,?,56µM*

# Source: PubChem BioAssay
